# Results reported in the supplement of paper PMC10849652.
# Targets with a hit are over-represented here; the source holds about 8,800 in all. About 0.5% of all pairs of compound and target were hits. Unmarked numbers belong to inactive results.
# How the values were obtained:
# Assay in all cases: log2 fold change, soluble protein after heating vs DMSO (PISA); higher = thermal stabilisation; K562 lysate, 10 uM; active = over 0.2 and 3.5 SD of the protein, either way, in both replicates (recomputed)
# erlotinib = compound: C#Cc1cccc(Nc2ncnc3cc(OCCOC)c(OCCOC)cc23)c1 [erlotinib]
# Summary of the method: (§1)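 Dounce homogenisation of K562 pellets in PBS pH 7.4 with 1 mM MgCl2 produced a crude extract, used at 1 mg/mL protein. Exposure to 10 μM compound lasted 30 min, and aliquots were then heated for 3 min across 48°C-58°C, pooled and brought to 0.5% NP-40 at 4°C. The supernatant after 21,000xg for 90 min was quantified by TMTpro 16plex LC-MS/MS with channel sums equalised. Duplicate values are given as log-two fold change in thermal stability relative to solvent controls.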
# [1] = compound: C/C(=N\NC(=O)C1=CC(=CC=C1)S(=O)(=O)N2CCOCC2)/C3=C(C=CC(=C3)Cl)O
# Summary of the method: as §1
# [2] = compound: C1=CC(=CC=C1C2=NC3=C(N2)C=C(C=C3)C(=O)N)OC4=CC=C(C=C4)Cl
# Summary of the method: as §1
# [3] = compound: C1=CC2=C(C=CC(=C2)/C=C\3/C(=O)NC(=NCC4=CC=CS4)S3)N=C1
# Summary of the method: as §1
# [4] = compound: C1=CC2=NC=CN=C2C=C1/C=C/3\C(=O)NC(=O)S3
# Summary of the method: as §1
# [5] = compound: C1=CC=C(C=C1)C2=NC(=C(N2)C3=CC=NC=C3)C4=CC(=C(C=C4)Cl)O
# Summary of the method: as §1
# [6] = compound: C1=CC=C2C(=C1)C3=NNC4=CC=CC(=C43)C2=O
# Summary of the method: as §1
# [7] = compound: C1CCN(C1)C(=O)NC2=CC=CC(=C2)NC3=NC=C(C(=N3)NCCC4=CN=CN4)Br
# Summary of the method: as §1
# [8] = compound: C1CN(CCC1(CC2=CC=C(C=C2)Cl)N)C3=NC=NC4=C3C=CN4
# Summary of the method: as §1
# IRAK-1-4 Inhibitor I = compound: C1COCCN1CCN2C3=CC=CC=C3N=C2NC(=O)C4=CC(=CC=C4)[N+](=O)[O-] [IRAK-1-4 Inhibitor I]
# Summary of the method: as §1
# UniProt Q9NVX0, sequence (Q9NVX0 whole entry, looked up): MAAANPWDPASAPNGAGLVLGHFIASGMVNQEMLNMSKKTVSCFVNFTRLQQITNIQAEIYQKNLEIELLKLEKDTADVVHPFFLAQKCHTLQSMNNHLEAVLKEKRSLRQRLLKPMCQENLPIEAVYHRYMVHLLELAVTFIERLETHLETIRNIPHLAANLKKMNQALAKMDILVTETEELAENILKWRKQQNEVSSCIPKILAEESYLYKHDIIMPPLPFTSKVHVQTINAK
# UniProt Q14527, sequence (Q14527 whole entry, looked up): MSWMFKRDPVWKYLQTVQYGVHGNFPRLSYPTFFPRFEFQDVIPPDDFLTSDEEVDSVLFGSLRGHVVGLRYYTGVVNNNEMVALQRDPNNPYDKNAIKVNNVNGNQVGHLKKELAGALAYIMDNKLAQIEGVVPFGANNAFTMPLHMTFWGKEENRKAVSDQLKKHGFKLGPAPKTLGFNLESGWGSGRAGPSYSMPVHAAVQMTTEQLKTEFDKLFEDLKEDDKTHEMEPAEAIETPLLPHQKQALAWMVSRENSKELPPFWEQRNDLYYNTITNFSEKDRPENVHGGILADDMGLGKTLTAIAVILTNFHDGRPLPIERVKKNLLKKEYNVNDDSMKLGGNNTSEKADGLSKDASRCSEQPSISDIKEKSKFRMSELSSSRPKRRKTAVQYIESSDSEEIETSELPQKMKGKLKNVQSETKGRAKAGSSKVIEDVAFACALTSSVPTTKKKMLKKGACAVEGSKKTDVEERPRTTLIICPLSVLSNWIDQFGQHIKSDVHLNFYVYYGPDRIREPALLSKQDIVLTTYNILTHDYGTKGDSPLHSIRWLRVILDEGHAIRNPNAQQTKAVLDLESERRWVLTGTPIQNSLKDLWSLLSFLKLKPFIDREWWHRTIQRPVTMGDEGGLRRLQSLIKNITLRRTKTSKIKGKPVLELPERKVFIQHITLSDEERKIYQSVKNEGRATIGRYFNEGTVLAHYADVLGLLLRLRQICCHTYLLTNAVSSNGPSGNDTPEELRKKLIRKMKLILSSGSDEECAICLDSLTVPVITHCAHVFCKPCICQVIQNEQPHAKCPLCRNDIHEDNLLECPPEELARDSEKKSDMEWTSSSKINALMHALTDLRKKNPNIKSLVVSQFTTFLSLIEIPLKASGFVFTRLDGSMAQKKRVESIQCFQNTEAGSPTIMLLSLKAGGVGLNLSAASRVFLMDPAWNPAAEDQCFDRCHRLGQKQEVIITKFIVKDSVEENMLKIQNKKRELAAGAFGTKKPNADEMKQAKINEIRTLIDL
# UniProt P49840, sequence (P49840 whole entry, looked up): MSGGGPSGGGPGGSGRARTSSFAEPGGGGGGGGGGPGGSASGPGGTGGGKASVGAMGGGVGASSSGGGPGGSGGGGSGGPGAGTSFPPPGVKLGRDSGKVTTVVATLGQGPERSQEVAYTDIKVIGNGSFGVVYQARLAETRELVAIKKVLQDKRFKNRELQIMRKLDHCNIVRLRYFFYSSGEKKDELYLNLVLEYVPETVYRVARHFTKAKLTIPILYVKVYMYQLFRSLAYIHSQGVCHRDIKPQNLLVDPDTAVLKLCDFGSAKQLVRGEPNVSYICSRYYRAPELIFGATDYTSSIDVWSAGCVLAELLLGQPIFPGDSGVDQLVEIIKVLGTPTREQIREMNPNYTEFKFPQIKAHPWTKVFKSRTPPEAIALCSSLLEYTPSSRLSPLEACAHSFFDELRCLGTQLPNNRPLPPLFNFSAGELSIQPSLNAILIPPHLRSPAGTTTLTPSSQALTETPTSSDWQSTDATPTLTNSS
# UniProt Q9BXW7, sequence (Q9BXW7 whole entry, looked up): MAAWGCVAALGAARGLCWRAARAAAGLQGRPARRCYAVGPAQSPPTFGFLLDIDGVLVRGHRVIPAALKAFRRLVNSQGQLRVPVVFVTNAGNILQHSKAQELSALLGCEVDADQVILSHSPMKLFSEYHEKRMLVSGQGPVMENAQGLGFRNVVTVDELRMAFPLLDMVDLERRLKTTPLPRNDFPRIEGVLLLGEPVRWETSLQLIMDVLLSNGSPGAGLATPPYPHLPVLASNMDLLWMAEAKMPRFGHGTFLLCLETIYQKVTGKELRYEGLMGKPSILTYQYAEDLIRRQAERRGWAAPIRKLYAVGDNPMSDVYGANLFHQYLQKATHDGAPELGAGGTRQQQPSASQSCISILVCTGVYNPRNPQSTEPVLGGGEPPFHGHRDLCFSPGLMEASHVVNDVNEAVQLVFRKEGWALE
# UniProt O60547, sequence (O60547 whole entry, looked up): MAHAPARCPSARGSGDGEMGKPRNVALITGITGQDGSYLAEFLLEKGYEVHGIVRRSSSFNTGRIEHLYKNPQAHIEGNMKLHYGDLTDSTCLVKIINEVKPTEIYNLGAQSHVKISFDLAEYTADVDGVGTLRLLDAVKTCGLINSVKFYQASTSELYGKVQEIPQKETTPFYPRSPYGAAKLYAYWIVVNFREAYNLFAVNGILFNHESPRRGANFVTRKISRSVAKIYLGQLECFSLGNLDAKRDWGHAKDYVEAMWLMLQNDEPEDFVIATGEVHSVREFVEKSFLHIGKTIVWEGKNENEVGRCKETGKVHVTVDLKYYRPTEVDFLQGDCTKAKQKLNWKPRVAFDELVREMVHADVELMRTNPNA
# UniProt Q99871, sequence (Q99871 whole entry, looked up): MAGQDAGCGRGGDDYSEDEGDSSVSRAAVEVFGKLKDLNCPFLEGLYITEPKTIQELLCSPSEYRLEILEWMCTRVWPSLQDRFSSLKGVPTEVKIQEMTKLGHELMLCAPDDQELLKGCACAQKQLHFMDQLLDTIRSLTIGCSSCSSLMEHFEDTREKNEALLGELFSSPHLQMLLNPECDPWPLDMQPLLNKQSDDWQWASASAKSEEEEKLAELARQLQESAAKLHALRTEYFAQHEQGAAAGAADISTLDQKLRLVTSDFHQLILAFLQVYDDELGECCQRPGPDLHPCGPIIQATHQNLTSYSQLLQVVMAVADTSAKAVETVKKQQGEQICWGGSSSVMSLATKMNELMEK
# UniProt Q14103, sequence (Q14103 whole entry, looked up): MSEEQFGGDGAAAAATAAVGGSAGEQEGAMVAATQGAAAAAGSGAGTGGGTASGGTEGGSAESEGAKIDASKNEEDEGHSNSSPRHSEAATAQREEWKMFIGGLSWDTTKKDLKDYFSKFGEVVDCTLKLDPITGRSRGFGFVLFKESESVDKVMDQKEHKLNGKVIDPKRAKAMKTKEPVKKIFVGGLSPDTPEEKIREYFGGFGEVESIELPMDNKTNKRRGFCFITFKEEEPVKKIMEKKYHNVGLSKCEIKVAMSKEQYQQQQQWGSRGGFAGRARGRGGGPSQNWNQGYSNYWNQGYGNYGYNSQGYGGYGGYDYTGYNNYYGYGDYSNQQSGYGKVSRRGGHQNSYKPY
# UniProt P36969, sequence (P36969 whole entry, looked up): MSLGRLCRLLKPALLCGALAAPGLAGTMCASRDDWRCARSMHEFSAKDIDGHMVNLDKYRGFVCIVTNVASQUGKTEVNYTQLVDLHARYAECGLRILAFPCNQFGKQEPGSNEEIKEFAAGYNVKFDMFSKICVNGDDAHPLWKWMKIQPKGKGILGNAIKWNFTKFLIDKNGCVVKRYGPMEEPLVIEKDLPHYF
# UniProt Q969S8, sequence (Q969S8 whole entry, looked up): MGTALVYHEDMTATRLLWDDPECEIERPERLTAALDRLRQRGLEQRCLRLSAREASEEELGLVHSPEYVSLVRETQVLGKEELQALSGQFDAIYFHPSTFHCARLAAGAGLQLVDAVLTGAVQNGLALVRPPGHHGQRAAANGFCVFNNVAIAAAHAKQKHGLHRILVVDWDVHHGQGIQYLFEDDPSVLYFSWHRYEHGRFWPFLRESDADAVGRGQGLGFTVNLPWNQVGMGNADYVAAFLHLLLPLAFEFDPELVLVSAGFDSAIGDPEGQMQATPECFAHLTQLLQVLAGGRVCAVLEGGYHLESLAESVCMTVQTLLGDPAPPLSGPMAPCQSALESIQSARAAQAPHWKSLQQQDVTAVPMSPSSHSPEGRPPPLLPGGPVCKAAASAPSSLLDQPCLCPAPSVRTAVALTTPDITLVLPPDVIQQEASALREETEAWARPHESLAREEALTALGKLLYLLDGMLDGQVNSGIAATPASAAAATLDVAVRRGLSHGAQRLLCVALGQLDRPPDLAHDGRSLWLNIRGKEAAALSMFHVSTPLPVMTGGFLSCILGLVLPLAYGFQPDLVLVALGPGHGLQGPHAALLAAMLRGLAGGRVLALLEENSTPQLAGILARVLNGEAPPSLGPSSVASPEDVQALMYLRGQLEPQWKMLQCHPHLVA
# UniProt P02724, sequence (P02724 whole entry, looked up): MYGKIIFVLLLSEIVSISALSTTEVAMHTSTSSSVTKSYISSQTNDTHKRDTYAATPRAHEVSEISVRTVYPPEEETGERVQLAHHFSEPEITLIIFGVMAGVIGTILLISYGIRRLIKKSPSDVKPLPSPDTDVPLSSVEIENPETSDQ
# UniProt Q6DN03, sequence (Q6DN03 whole entry, looked up): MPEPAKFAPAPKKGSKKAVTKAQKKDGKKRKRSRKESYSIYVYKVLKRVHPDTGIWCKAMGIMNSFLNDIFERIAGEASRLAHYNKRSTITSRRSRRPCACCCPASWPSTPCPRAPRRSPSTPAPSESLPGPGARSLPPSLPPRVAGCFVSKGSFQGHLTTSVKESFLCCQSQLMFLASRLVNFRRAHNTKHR
# UniProt Q13418, sequence (Q13418 whole entry, looked up): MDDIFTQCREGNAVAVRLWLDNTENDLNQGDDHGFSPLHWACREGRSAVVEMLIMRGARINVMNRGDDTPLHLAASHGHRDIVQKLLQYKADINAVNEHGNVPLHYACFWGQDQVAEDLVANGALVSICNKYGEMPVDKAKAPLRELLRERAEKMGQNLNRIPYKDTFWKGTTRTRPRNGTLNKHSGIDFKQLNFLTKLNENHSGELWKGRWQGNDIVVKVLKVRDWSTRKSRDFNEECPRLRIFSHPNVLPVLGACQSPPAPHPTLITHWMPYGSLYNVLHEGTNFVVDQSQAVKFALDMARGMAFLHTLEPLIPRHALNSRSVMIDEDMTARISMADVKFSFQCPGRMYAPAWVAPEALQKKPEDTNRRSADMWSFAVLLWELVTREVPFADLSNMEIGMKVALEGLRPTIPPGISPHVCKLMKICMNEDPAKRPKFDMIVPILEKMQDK
Target,log2 fold change (erlotinib),log2 fold change [1],log2 fold change [2],log2 fold change [3],log2 fold change [4],log2 fold change [5],log2 fold change [6],log2 fold change [7],log2 fold change [8],log2 fold change (IRAK-1-4 Inhibitor I)
HAUS2 (UniProt Q9NVX0),0,0.045,-0.12,0.116,-0.02,0.03,0.031,-0.015,0.026,0.003
HNRNPL (UniProt P14866),0.054,0.073,0.022,-0.007,0.013,0.033,-0.041,-0.017,-0.003,0.014
GON4L (UniProt Q3T8J9),-0.003,0.016,0.061,-0.038,-0.074,0.053,0.057,0.026,-0.052,-0.039
GOLGA1 (UniProt Q92805),0.029,0.09,-0.002,-0.004,0.021,0,0.124,0.018,0.038,0.017
HIST2H2BC (UniProt Q6DN03),-0.036,0.144,0.001,0.006,0.061,0.007,-0.012,0.043,0.04,-0.028
HDAC1 (UniProt Q13547),0,-0.046,-0.012,0.015,0.003,-0.013,-0.024,-0.014,-0.036,-0.043
IRF2BP1 (UniProt Q8IU81),-0.024,-0.114,0.022,-0.016,0.021,-0.039,-0.021,-0.057,0.006,-0.018
HADHB (UniProt P55084),-0.108,-0.039,0.367 (active),-0.036,-0.128,-0.029,0.011,-0.066,0.062,0.025
GPX4 (UniProt P36969),0.02,0.051,-0.037,-0.016,0.04,-0.029,-0.06,0.024,0.021,0.012
"HDLBP, A0A024R4E5",0.043,0.008,0.02,-0.001,-0.024,-0.001,-0.046,-0.003,0.004,-0.005
INTS10 (UniProt Q9NVR2),0.008,0.056,-0.001,0.061,-0.044,0.026,-0.061,-0.006,0.044,-0.004
INPPL1 (UniProt O15357),-0.01,-0.034,-0.018,-0.052,-0.006,-0.02,-0.051,-0.021,0.003,-0.034
GMDS (UniProt O60547),0.017,0.005,0.029,-0.054,-0.012,-0.023,-0.043,0.019,0.036,0.01
INTS7 (UniProt Q9NVH2),0.076,-0.183,-0.01,0.041,0.441 (active),-0.044,0.026,-0.019,0.035,0
HNRNPD isoform 3 (UniProt Q14103),-0.056,-0.133,-0.1,-0.181,-0.036,-0.11,0.021,0.108,-0.043,-0.057
ITPKA (UniProt P23677),0.021,-0.042,0.041,0.043,0.006,0.046,0.006,-0.07,0.011,-0.013
KDM6A (UniProt O15550),-0.022,-0.039,0.061,0,0.006,0.023,-0.064,0.004,0.045,0.017
GYPA (UniProt P02724),-0.109,-0.107,0.13,0.061,0.059,0.023,0.048,-0.004,0.043,0.017
GSK3A (UniProt P49840),-0.029,-0.103,-0.034,0.069,0.066,0.295,0.182,0.163,0.018,-0.014
ILK (UniProt Q13418),0.112,0.025,0.019,0.012,0.002,-0.018,-0.04,0.029,-0.035,0.045
GIT1 (UniProt Q9Y2X7),-0.003,0.011,-0.039,0.054,-0.014,-0.014,-0.009,0,-0.011,0.017
HLTF (UniProt Q14527),0.052,-0.019,0.081,-0.003,-0.032,-0.028,0.008,-0.053,0.015,-0.019
HAUS7 isoform 2 (UniProt Q99871),0.104,0.106,0.028,-0.005,0,0.048,-0.006,-0.011,0.164,-0.028
GTF2I (UniProt P78347),-0.005,0.016,-0.02,0.018,0.008,-0.003,-0.034,-0.002,-0.031,-0.007
HMBOX1 isoform 5 (UniProt Q6NT76),0.045,-0.094,-0.004,0.026,-0.037,-0.004,-0.057,-0.028,0.004,-0.009
HDAC10 (UniProt Q969S8),0.064,0.126,0.035,-0.155,-0.201,-0.111,-0.043,-0.204,0.053,0.016
HDHD5 (UniProt Q9BXW7),-0.015,-0.038,0.012,0.07,0.022,-0.006,-0.027,-0.023,-0.05,0.051
HMGN4 (UniProt O00479),0.015,0.238,0.063,-0.056,0.017,0.048,0.293,0.201,-0.044,-0.046
IARS (UniProt P41252),0.022,0.061,-0.011,0.013,0.02,0.006,-0.035,0.006,0.01,-0.006
